# From publication PMC5540273 (PLoS ONE, 2017)
# Assays:
# Conditions in all cases: concentration: 1 μM, replicates: in singlicate; n = 1
# [1] = system: T1, HASPIN
# T1 construct: gene GSG2
# [2] = system: HCK
# [3] = system: HIPK1
# [4] = system: HIPK2
# [5] = system: HIPK3
# [6] = system: HIPK4
# [7] = system: HPK1
# [8] = system: HUNK
# [9] = system: ICK
# [10] = system: IGF1R
# 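Further: KINOMEscan kinase panel screen.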
SMILES,%Inh [1],%Inh [2],%Inh [3],%Inh [4],%Inh [5],%Inh [6],%Inh [7],%Inh [8],%Inh [9],%Inh [10]
O=C(Nc1n[nH]c2nc(-c3cccc(O)c3)ccc12)C1CC1 [SB-711805],45%,15%,57%,27%,31%,7%,0%,0%,53%,0%
Cl.N#CCc1ccc(Nc2nccc(Nc3ccc(Oc4ccccc4)cc3)n2)cc1 [GW639905],0%,94.7%,0%,0%,14%,0%,36%,0%,0%,0%
COc1cc(Nc2nccc(N3CCC(NS(=O)(=O)c4ccc(NC(C)=O)cc4)CC3)n2)cc(OC)c1OC [GSK1379825],0%,0%,0%,0%,15%,0%,86%,0%,0%,0%
Cc1nn2c(=O)cc(N3CCO[C@H](C)C3)nc2n1Cc1cccc(Cl)c1Cl [GSK2373693],3%,22%,10%,30%,78%,0%,25%,0%,15%,10%
Cc1cccc(Nc2nc(NCCN)ncc2C(N)=O)c1 [GSK1292139],56%,25%,0%,0%,7%,0%,85%,0%,13%,0%
O=C(O)C(F)(F)F.O=c1[nH]ccc2nc(N[C@@H]3CCNC3)nc(Nc3ccc4c(c3)S(=O)(=O)CC4)c12 [GSK2181306],90%,59%,75%,84%,93.3%,56%,96.7%,0%,68%,19%
COc1ccc(C2=C(Nc3cccc(O)c3)C(=O)NC2=O)cc1 [SB-390766],0%,41%,0%,2%,63%,93.5%,36%,0%,10%,0%
O=C(Nc1c(F)cccc1F)c1cc(C(=O)c2ccccc2F)c[nH]1 [GSK1326180],22%,0%,0%,44%,0%,0%,50%,24%,0%,18%
COc1ccc(NC(=O)c2ccoc2)cc1-c1ccc(C(=O)NCC2CC2)cc1 [GW810437],23%,26%,5%,18%,7%,6%,0%,31%,13%,0%
CN(c1ccc(NC(=O)Nc2cccc(Cl)c2)cc1)c1ccnc(N)n1.Cl [GW830707],32%,0%,0%,18%,0%,79%,0%,51%,7%,0%
Nc1ncnc2scc(-c3ccc(NC(=O)Cc4cc(F)ccc4F)cc3)c12.O=C(O)C(F)(F)F [SB-731254-M],0%,66%,18%,23%,26%,2%,44%,0%,12%,0%
CN(C)CCOc1ccc(-c2cc(-c3ccc(Cl)c(O)c3)c(-c3ccncc3)[nH]2)cc1.Cl.Cl [SB-684387],18%,51%,2%,0%,1%,4%,39%,0%,0%,0%
COC(=O)Nc1nc2ccc(Oc3ccc(NC(=O)Nc4cc(C(F)(F)F)ccc4F)cc3)cc2[nH]1.Cl [GW654607],12%,51%,8%,0%,10%,92%,57%,8%,11%,2%
O=C(Nc1n[nH]c2nc(-c3ccccc3)ccc12)C1CC1 [SB-708999],0%,7%,0%,29%,0%,8%,54%,0%,4%,6%
CC(C)NCC(Cc1ccccc1)NC(=O)c1cc(Br)c(-c2ccnc3[nH]ccc23)s1.Cl.Cl (stereo not shown) [GSK1383281],89%,0%,30%,0%,35%,91.6%,44%,0%,11%,4%
CN(C)c1ncnc2nc[nH]c12 [SKF-31736],0%,3%,23%,12%,15%,0%,0%,0%,0%,0%
